Assay outcomes from PubChem.
ADAM10 inh – inhibits human ADAM10; O14672; recombinant ADAM10, EDANS/DABCYL FRET peptide cleavage, 3 h; inhibition, % at 7 µM; actives 0.62% (n = 370,000); AID 720582;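 active = inhibition above a per-campaign cutoff equal to the mean of compounds falling between control-based bounds plus 3 SD, cut at about 20% in these data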;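 also: 0% = DMSO wells while the 100% control is not disclosed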
HGIII-sPLA2 inh – Inhibits HGIII-sPLA2 liposome hydrolysis, primary screen; QFRET BODIPY PC-A2 liposome hydrolysis, fluorescence; inhibition, % at 12.2 µM; actives 0.56% (n = 370,000); AID 743126;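 active = inhibition above mean plus 3 SD of compounds lying within the high and low control bounds, cut at about 19% in these data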;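 also: 0% = median of test compound wells and 100% = no enzyme DMSO wells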
ADAM17 inh – inhibits human ADAM17. P78536. recombinant ADAM17, EDANS/DABCYL FRET peptide cleavage. inhibition, % at 6.95 µM. actives 0.83% (n = 370,000);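 active = inhibition above the mean of compounds lying between control limits plus 3 SD, set per campaign, cut at about 8.5% in these data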;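 also: 0% = DMSO-only wells as the low control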
KLK7 zymogen act – activates the human kallikrein-7 zymogen; purified proKLK7, EDANS-DABCYL substrate fluorescence; 100% is mature enzyme control, 0% vehicle; activation, % at 7 µM; actives 0.9% (n = 370,000);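 active = activation above the mean of all tested compounds plus 3 SD, computed per campaign excluding outliers beyond control limits, cut at about 13% in these data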
PLC-gamma1 inh – inhibitors of human phospholipase C gamma1; actives 0.84% (n = 370,000); purified PLC-gamma1, fluorogenic substrate, fluorescence; P19174; AID 720700; inhibition, % at 12.2 µM
PLC-beta3 inh – inhibitors of human phospholipase C beta3 | Q01970 | Purified PLC-beta3, fluorogenic substrate, fluorescence | actives 0.18% (n = 370,000) | inhibition, % at 12.2 µM; in the data active = inhibition above about 11%;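 also: 0% = median of compound wells on plate and 100% = full blocker control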
PLCgamma1 ctr – PLC-gamma1 inhibition, counter-screen for PLC-beta3 hits; AID 743258; shares compounds with PLC-gamma1 inh; inhibition, % at 12.3 µM; purified PLC-gamma1, fluorogenic substrate, fluorescence; actives 3.1% (n = 3,300)
PLCb3 confirm – confirmation of human PLC-beta3 inhibitors; shares compounds with PLC-gamma1 inh; inhibition, % at 12.3 µM; actives 1% (n = 3,300); AID 743261; purified PLC-beta3, fluorogenic substrate fluorescence; in the data active = inhibition above about 11%
Active calls of the source: *; . = no result shown. Sampled rows, rich in hits. Any-hit rate of the full collection: about 3.4%. Rule as the data show it, unless noted: active = inhibition above about 9.5%; inactive = the rest.

SMILES	ADAM10 inh	HGIII-sPLA2 inh	ADAM17 inh	KLK7 zymogen act	PLC-gamma1 inh	PLC-beta3 inh	PLCgamma1 ctr	PLCb3 confirm
CC1CCCN(C(=O)C23CCC(C)(C(=O)C2)C3(C)C)C1 (centres undefined)	9	4	6	0	5	11*	4	7
COc1cccc(C(=O)Nc2cccc3ccccc23)c1	7	-2	3	1	15*	3	3	2
O=C(CC1Sc2ccccc2NC1=O)Nc1cccc(C(=O)O)c1 (centres undefined)	0	1	-2	-1	12*	10	4	2
CCOc1ccc(CCNC(=O)C2CCCN(c3ncnc4c3nc3n4CCCCC3)C2)cc1 (centres undefined)	-2	6	6	0	2	-8	.	.
CCOC(=O)C(C)(C)CC#CCN(CC#Cc1ccccc1)S(=O)(=O)c1ccc(C)cc1	0	-11	0	0	-3	-5	.	.
Cn1c(SCc2ccc([N+](=O)[O-])cc2)nnc1-c1ccncc1	-5	2	-2	0	2	-2	.	.
COc1ccc(S(=O)(=O)N2CCN(CCOc3ccc(Br)cc3)CC2)cc1OC	3	-14	6	1	11*	-12	4	1
Cc1ccccc1-c1cc2c(nn1)-c1ccccc1C2=O	-4	2	-5	0	9	12*	2	1
CS(=O)(=O)N1CCN(C(=O)c2ccc(F)cc2)CC1	2	-7	6	0	12*	1	-2	0
Cn1nccc1C(=O)N1CCCC(N2CCN(c3cccc(C(F)(F)F)c3)CC2)C1 (centres undefined)	-8	6	-5	-1	0	-6	.	.
COc1ccccc1NC(=O)COc1ccc(/C=N/NC(=O)CSCc2cc(C)cc(C)c2)cc1	-1	0	0	0	3	4	.	.
Cc1[nH]nc(Nc2ccc(C(C)C)cc2)c1[N+](=O)[O-]	20	-16	8	0	11*	-4	-3	-2
CCCC(=O)Nc1c(-c2ccccc2Cl)c(=O)c2ccccc2n1C	-9	3	4	0	13*	-1	-2	0
Cc1ccc(SC[C@H](CC(C)C)N2CCN(CCc3ccccc3)CCC2=O)cc1	11	-11	-1	2	1	-1	.	.
COc1ccc(C(=O)NCCN2C(=O)S/C(=C\c3cccnc3)C2=O)cc1[N+](=O)[O-]	3	0	-1	-1	3	-7	.	.
CCOC(=O)Cc1c[nH]c(=S)[nH]c1=O	7	2	5	0	11*	2	-4	0
CCC(C)NC(=O)c1ccccc1NC(=O)COc1ccc(OC)cc1 (centres undefined)	13	9	4	0	11*	6	-3	0
COCCNC(=O)CN(C(=O)CCC(=O)Nc1ccccn1)c1cc(C)ccc1C	6	8	4	0	13*	10	9	-1
COc1ccc(-c2nnc(SC(C)C(=O)Nc3nccs3)n2Cc2ccccc2)cc1OC (centres undefined)	-111	-13	-1	0	9.8*	2	-5	-3
Nc1ncnc2c1ncn2[C@@H]1O[C@H](COP(=O)(O)OP(=O)(O)OP(=O)(O)O)[C@@H](O)[C@H]1O	5	3	-2	0	40*	1	54*	1
CC(=O)c1ccc(N(C(=O)CNC(=O)c2ccco2)C(C(=O)NC2CCCC2)c2cccnc2)cc1 (centres undefined)	9	-3	0	0	2	-2	.	.
Cc1cccc(C(=O)Oc2coc(CSc3nnc(NC(=O)C4CC4)s3)cc2=O)c1	3	-48	2	-1	1	6	.	.
Cc1nc(NCCOc2ccccc2)sc1C(=O)Nc1ccccc1	8	6	8	0	12*	6	1	0
COCCNCCCOc1ccc(Br)cc1Cl	-15	18	-1	0	11*	-4	9.5*	3
Cc1ccc(C(=O)NNC(=O)C2CCN(C(=O)OC(C)(C)C)CC2)cc1	-2	-5	1	0	-1	-6	.	.
SMILES	ADAM10 inh	HGIII-sPLA2 inh	ADAM17 inh	KLK7 zymogen act	PLC-gamma1 inh	PLC-beta3 inh	PLCgamma1 ctr	PLCb3 confirm
COc1ccc(CNc2ncnc(N)n2)cc1	3	5	-3	0	-3	1	.	.
NNC(=O)c1ccc2nc(-c3ccc(Br)cc3)cn2c1	-76	-2	-15	5	-16	-26	.	.
Cc1ccc2oc(C(=O)N3CCC(O)(c4cccc(C(F)(F)F)c4)CC3)c(C)c2c1	19	-13	6	-1	-2	-9	.	.
O=C(Cn1c(-c2ccccn2)nc2ccccc21)N/N=C/c1cccnc1	-4	-7	1	0	-1	-3	.	.
COc1ccc(CN(C)Cc2ccccc2)c(OC)c1OC	6	-2	0	-1	11*	2	-4	-7
C=CC[C@@H](CC(=O)NCCO)C(=O)N[C@@H](COC(=O)[C@@H](CC=C)CC(=O)OC(C)(C)C)Cc1ccccc1	9	-8	8	0	10.0*	7	-7	-4
CCCC(O)(CCC)C(=O)NN(C(=O)CCl)c1ccccc1	12	3	5	0	9.7*	2	-2	-2
COCCNC(=O)CCc1nnc2ccc(N3CCC(C)CC3)nn12	0	0	-3	0	2	-6	.	.
COC(=O)C1=C(C)N(Cc2ccccc2C(F)(F)F)C(=NCc2ccc3c(c2)OCO3)NC1c1cccc(Cl)c1 (centres undefined)	-4	2	1	0	12*	3	-2	-4
CC(CCN1CCC(C(O)(c2ccccc2)c2ccccc2)CC1)Oc1cc(F)cc(C#N)c1 (centres undefined)	7	-8	6	0	12*	4	8	3
Cc1nnc(N/N=C/c2ccccc2C(F)(F)F)n1N	1	-3	-2	0	5	0	.	.
CCOc1ccccc1OCC(=O)NC1CCCCC1	13	-1	3	0	11*	4	-3	0
C/C(COc1ccccc1)=N\NC(=O)c1nnn(-c2nonc2N)c1CSc1ccccc1	2	0	1	0	0	-1	.	.
CC(C)(C)C1CCC(C(=O)Nc2ccccc2)CC1 (centres undefined)	11	0	3	-1	11*	5	6	13*
O=C(NC(=S)Nc1ccccc1[N+](=O)[O-])c1ccco1	4	9	0	0	1	-1	.	.
Cc1ccc2c(c1)N(CCC(=O)NC1CC1)C(=O)C(C)O2 (centres undefined)	16	4	2	0	6	12*	-3	-6
